According to publication PMC8384837, “Expanding the binding specificity for RNA recognition by a PUF domain”:

What was measured:
Assay in all cases: yeast three-hybrid, YBZ-1, SC-Leu-His + 0.5 mM 3-AT, 4 days
Conditions in all cases: tags: N-Gal4 AD-HA kept; label: inside an RPR1-promoter hybrid RNA with tandem MS2 sites; ssRNA
PUM1 PUF domain R7-RRG = PUM1 PUF domain R7-RRG (Homo sapiens, UniProt Q14671 828-1176, S1079R;N1080R;E1083G)
In short: (§1)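 A centromeric plasmid in strain YBZ-1 co-expressed Pumilio-1 PUF domain libraries, randomized at the three base-contacting residues of each repeat, with matching RNA elements; the strain carries a LexA–MS2 coat fusion and a HIS3 reporter. After four days on SC-Leu (input) or SC-Leu-His + 0.5 mM 3-AT (selection), the repeat regions were PCR-amplified and Illumina-sequenced. The interaction score is the log change in variant frequency from input to selection, using log2 and a pseudocount of 1 where absent.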

PUM1 PUF domain R1-CFK = PUM1 PUF domain R1-CFK (Homo sapiens, UniProt Q14671 828-1176, S863C;R864F;Q867K)
In short: as §1

PUM1 PUF domain R1-HRR = PUM1 PUF domain R1-HRR (Homo sapiens, UniProt Q14671 828-1176, S863H;Q867R)
In short: as §1

PUM1 PUF domain R1-NGR = PUM1 PUF domain R1-NGR (Homo sapiens, UniProt Q14671 828-1176, S863N;R864G;Q867R)
In short: as §1

PUM1 PUF domain R7-GSR = PUM1 PUF domain R7-GSR (Homo sapiens, UniProt Q14671 828-1176, S1079G;N1080S;E1083R)
In short: as §1

PUM1 PUF domain R7-LER = PUM1 PUF domain R7-LER (Homo sapiens, UniProt Q14671 828-1176, S1079L;N1080E;E1083R)
In short: as §1

PUM1 PUF domain R6-FRE = biological target: T1, PUM1 PUF domain R6-FRE (Homo sapiens, UniProt Q14671 828-1176, N1043F;Y1044R;Q1047E)
T1 sequence: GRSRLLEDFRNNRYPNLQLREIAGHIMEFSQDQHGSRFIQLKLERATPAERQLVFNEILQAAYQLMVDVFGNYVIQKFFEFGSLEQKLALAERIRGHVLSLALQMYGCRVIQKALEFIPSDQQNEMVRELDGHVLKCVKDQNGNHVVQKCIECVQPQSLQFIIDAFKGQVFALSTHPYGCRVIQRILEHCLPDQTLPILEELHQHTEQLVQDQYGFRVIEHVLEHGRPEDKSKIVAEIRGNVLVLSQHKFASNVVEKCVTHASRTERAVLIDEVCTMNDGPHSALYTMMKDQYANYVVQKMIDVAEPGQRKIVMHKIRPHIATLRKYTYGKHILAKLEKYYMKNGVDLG
In short: as §1

PUM1 PUF domain R4-CCM = PUM1 PUF domain R4-CCM (Homo sapiens, UniProt Q14671 828-1176, N971C;H972C;Q975M)
In short: as §1

PUM1 PUF domain R2-KFG = PUM1 PUF domain R2-KFG (Homo sapiens, UniProt Q14671 828-1176, N899K;Y900F;Q903G)
In short: as §1

PUM1 PUF domain R4-WGF = PUM1 PUF domain R4-WGF (Homo sapiens, UniProt Q14671 828-1176, N971W;H972G;Q975F)
In short: as §1

PUM1 PUF domain R5-KYG = PUM1 PUF domain R5-KYG (Homo sapiens, UniProt Q14671 828-1176, C1007K;R1008Y;Q1011G)
Chain of PUM1 PUF domain R5-KYG (Q14671 828-1176 C1007K/R1008Y/Q1011G): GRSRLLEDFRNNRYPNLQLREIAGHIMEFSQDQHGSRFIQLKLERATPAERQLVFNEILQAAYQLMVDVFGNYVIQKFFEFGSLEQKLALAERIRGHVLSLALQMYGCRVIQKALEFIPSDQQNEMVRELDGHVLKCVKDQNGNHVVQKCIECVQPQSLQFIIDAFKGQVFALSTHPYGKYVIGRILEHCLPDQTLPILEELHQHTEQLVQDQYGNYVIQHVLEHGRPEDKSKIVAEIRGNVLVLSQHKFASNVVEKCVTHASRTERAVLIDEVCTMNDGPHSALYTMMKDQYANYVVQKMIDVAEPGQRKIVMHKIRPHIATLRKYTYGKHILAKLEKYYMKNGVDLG
In short: as §1

PUM1 PUF domain R4-YLL = PUM1 PUF domain R4-YLL (Homo sapiens, UniProt Q14671 828-1176, N971Y;H972L;Q975L)
In short: as §1

PUM1 PUF domain R4-PWC = PUM1 PUF domain R4-PWC (Homo sapiens, UniProt Q14671 828-1176, N971P;H972W;Q975C)
In short: as §1

PUM1 PUF domain R8-KWL = PUM1 PUF domain R8-KWL (Homo sapiens, UniProt Q14671 828-1176, N1122K;Y1123W;Q1126L)
In short: as §1

PUM1 PUF domain R5-DFG = PUM1 PUF domain R5-DFG (Homo sapiens, UniProt Q14671 828-1176, C1007D;R1008F;Q1011G)
In short: as §1

## GGCUAGAACUAGUGGAUCCCCCGGCGCCCGGCGGCUCGAGCCCGGGUAAGUCUAAAUAGUCUGCAUGCCGCCGGGCGCCAUGCCUGCAGGUCGACUCUAGAAAACAUG
PUM1 PUF domain R7-RRG
  binding signal: 3.12 log2 enrichment (interaction score)

## GGCUAGAACUAGUGGAUCCCCCGGCGCCCGGCGGCUCGAGCCCGGGUAAGUGUAAAUUGUCUGCAUGCCGCCGGGCGCCAUGCCUGCAGGUCGACUCUAGAAAACAUG
PUM1 PUF domain R1-CFK
  binding signal: 3.31 log2 enrichment (interaction score)
PUM1 PUF domain R1-HRR
  binding signal: 2.71 log2 enrichment (interaction score)
PUM1 PUF domain R1-NGR
  binding signal: 2.32 log2 enrichment (interaction score)

## GGCUAGAACUAGUGGAUCCCCCGGCGCCCGGCGGCUCGAGCCCGGGUAAGUUUAAAUAGUCUGCAUGCCGCCGGGCGCCAUGCCUGCAGGUCGACUCUAGAAAACAUG
PUM1 PUF domain R7-GSR
  binding signal: 4.22 log2 enrichment (interaction score)
PUM1 PUF domain R7-LER
  binding signal: 3.41 log2 enrichment (interaction score)
PUM1 PUF domain R7-RRG
  binding signal: 4.6 log2 enrichment (interaction score)

## GGCUAGAACUAGUGGAUCCCCCGGCGCCCGGCGGCUCGAGCCCGGGUAAGUGUAAAUAGUCUGCAUGCCGCCGGGCGCCAUGCCUGCAGGUCGACUCUAGAAAACAUG
PUM1 PUF domain R6-FRE
  binding signal: 3.3 log2 enrichment (interaction score)
PUM1 PUF domain R4-CCM
  binding signal: 1.07 log2 enrichment (interaction score)
PUM1 PUF domain R2-KFG
  binding signal: 7.86 log2 enrichment (interaction score)
PUM1 PUF domain R4-WGF
  binding signal: 4.73 log2 enrichment (interaction score)
PUM1 PUF domain R5-KYG
  binding signal: 3.77 log2 enrichment (interaction score)
PUM1 PUF domain R4-YLL
  binding signal: 4.38 log2 enrichment (interaction score)
PUM1 PUF domain R4-PWC
  binding signal: 7.51 log2 enrichment (interaction score)
PUM1 PUF domain R8-KWL
  binding signal: 5.16 log2 enrichment (interaction score)
PUM1 PUF domain R5-DFG
  binding signal: 3.79 log2 enrichment (interaction score)
